# Bioassay records from PubChem BioAssay.
# KB-V1 cytotox – KB-V1 MDR subline cytotoxicity; KB-V1 MDR cells viability, CellTiter-Glo, 72 h; Potency, µM (titrated, usually from 46.1 µM), usual class: cytotoxic; 3.4% of 400,000 active; further: on the % scale 0 is the no-effect control and ±100 the full control effect; nearly all actives have a fitted effect of over 60% in size
#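 Cells of the MDR subline KB-V1 are plated, dosed with compound at multiple concentrations, and incubated 72 h at 37 degrees C; CellTiter-Glo is then added and luminescence read after 10 min.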
# KB-3-1 tox – kills parental KB-3-1 adenocarcinoma cells. KB-3-1 viability, CellTiter-Glo ATP luminescence, 72 h. Potency, µM (titrated, usually from 46.1 µM), most hits filed as cytotoxic. 1.4% of 400,000 active. AID 1347075; further: on the % scale 0 is the no-effect control and ±100 the full control effect; nearly all actives have a fitted effect of over 60% in size
#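 Cytotoxicity measured as CellTiter-Glo luminescence after 72 h at 37 C. Compound titrations were pinned onto drug-naive KB-3-1 parental adenocarcinoma cells grown in DMEM with 10% FBS, and normalized data fitted to concentration-response curves.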
# MCF10A rerep – inducers of DNA re-replication in MCF 10A breast cells; MCF 10A DNA re-replication, Hoechst nuclear intensity, 48 h; Potency, µM (titrated, usually from 46.1 µM), for inactives: top-dose activity, positive = re-replication, actives largely listed as activators; 2.9% of 350,000 active; AID 624296; further: % of control where 0% means no effect; nearly all actives have a fitted effect of over 50% in size
# SW480 rerep – inducers of DNA re-replication in SW480 colon cancer cells | SW480 DNA re-replication, Hoechst DNA content imaging, 48 h | Potency, µM (highest dose often 46.1 µM), for the others: top-dose re-replication activation, usual class: activators | 1.8% of 340,000 active | AID 624297; further: % of control where 0% means no effect; nearly all actives have a fitted effect of over 55% in size
#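 Quantitative HTS format with DMSO vehicle controls; 48 hr drug incubation at 37 C, then 40 min Hoechst staining and scanning imager measurement at 405 nm excitation.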
# ELG1 repair inh – ELG1-dependent DNA repair inhibition; HEK293T ELG1-luciferase reporter, luminescence, 16 h; DNA damage induced by 5-fluorouridine; Potency, µM (titrated, usually from 46.1 µM), inactives show at the highest dose activity change, negative = inhibition, usual class: inhibitors; 2.3% of 330,000 active; AID 504467; further: on the % scale 0 is the no-effect control and ±100 the full control effect; nearly all actives have a fitted effect of over 55% in size
#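 Overnight (16 hr) co-exposure of 2,000 cells/well to 5-fluorouridine and compound at 37 °C preceded detection. Luciferase was quantified via ONE-Glo luminescence; loss of signal denotes inhibition.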
# * marks the source's active call; other numbers are inactive results; i = inactive; ? = inconclusive; . = no result given; ! = a repeat was not active; [ ] = dose if it differs, or a comment. Rows were chosen to be rich in hits. Some 8.2% of all compounds tested hit in one or more screens of this group. The call rests on the fitted dose curve; in most records, active means well fitted curve in the direction sought with a large enough effect; inconclusive means small, poorly fitted or top-dose-only effect, or another doubt; inactive means no such curve, though single readings can be large; an effect the other way counts as inactive or inconclusive. Potency means the concentration at half of the fitted maximal effect.
SMILES,KB-V1 cytotox,KB-3-1 tox,MCF10A rerep,SW480 rerep,ELG1 repair inh
CC(=O)Nc1cccc(C(=O)OC(C)C(=O)Nc2ccc(S(=O)(=O)N3CCCC3)cc2)c1 (stereo unspecified),i,i,7.6%,-9.2%,22.0%
CCCCCCn1c(SCC(=O)OC)nc2c1c(=O)[nH]c(=O)n2C,i,i,0.3%,-9.2%,7.8%
CN(C)/N=C/c1cc([N+](=O)[O-])ccc1O,i,i,8.5%,?,1.2%
Cn1c(SCc2ccc(C(C)(C)C)cc2)nnc1C1COc2ccccc2O1 (stereo unspecified),i,?,20.6µM*,?,-0.6%
COc1ccccc1NC(=S)N1CCNC(=O)C1CC(=O)Nc1cccc(C)c1 (stereo unspecified),?,i,-1.6%,-2.5%,5.0%
COc1ccc([C@H]2CC(=O)C=C(c3ccc4ncccc4c3)C2)cc1,i,?,142.3%,?,?
COc1ccccc1C(=O)N1CCN(Cc2cccnc2)CC1,i,i,2.6%,0.2%,0.4%
Cc1nn(-c2ccccc2)c2sc(C(=O)N(CC(=O)NC(C)(C)C)Cc3ccco3)cc12,?,?,18.4µM*,1.3%,?
CC1(c2ccc(Cl)cc2)NC(=O)N(CC(=O)NCCC2=CCCCC2)C1=O (stereo unspecified),?,i,16.8%,0.164µM*,3.2%
CCC(CC)NCc1ccc2c(c1)c1ccccc1n2CC,?,i,20.6µM*,2.3%,?
C#CCOc1ccc(CNC[C@H]2O[C@@H](n3ccc(=O)[nH]c3=O)[C@H](O)[C@@H]2O)cc1,i,i,.,.,.
Cc1nn(C)c(Oc2cccc(Cl)c2)c1C(=O)Nc1ccc(F)cc1F,18.4µM*,i,-4.8%,-5.9%,1.4%
COc1cc(C2c3cc4c(cc3C3OC(=O)C2C3CO)OCO4)cc(OC)c1OC (stereo unspecified),0.206µM*,?,.,.,.
COCCn1c(SCC(=O)Nc2sccc2C(N)=O)nc2cc(Cl)ccc2c1=O,i,i,26.1%,15.5%,23.1µM*
CCC(=O)OCOc1ccc(/C=C2/CCC(CN(C)C)C2=O)cc1 (stereo unspecified),?,?,?,11.6µM*,.
CC(C)(C)OC(=O)NCCCCCNC(=O)c1nc[nH]c1C(=O)N1CCN(c2ccccc2)CC1,?,i,3.1%,-0.2%,?
COC(=O)C1=C(C)N(Cc2ccc(OC)cc2)C(=O)/C1=C\c1ccco1,i,i,13.0%,0.1%,18.3µM*
Cc1ccc(Cl)c(OCCCCN(C)Cc2ccccc2)c1,20.6µM*,i,7.8%,4.3%,-3.7%
CC(=O)C(C)n1c(CN(C)Cc2ccccc2)nc2c1c(=O)n(C)c(=O)n2C (stereo unspecified),i,i,-11.6%,2.7%[1.84 µM],2.0%
COc1ccc(-n2nnnc2-c2ccc(S(C)(=O)=O)cc2Cl)cc1,i,i,-1.8%,-37.7%,?
CC(=O)N1CCN(c2ccc(NC(=O)c3ccccc3)cc2)CC1,i,i,0.6%,-0.1%[9.22 µM],?
COc1ccc(Nc2nc(N)c(C(=O)c3ccc(OC)cc3)s2)cc1,?,1.3µM*,?,4.11µM*,-17.7%
CCN(CC)S(=O)(=O)c1ccc(N2CCCCC2)c(NC(=O)/C=C/c2ccc(OC)c(OC)c2)c1,i,i,-1.9%,-10.7%,?
C=C1CC2C3CC[C@@]4(OCOC45COCO5)[C@@]3(C)C(O)CC2[C@@]2(C)CCC(=O)C=C12 (stereo partly specified),?,i,5.17µM*,?,?
O=C(Cc1ccc(S(=O)(=O)N2CCOCC2)s1)Nc1ccc(N2CCOCC2)cc1,i,i,-42.0%,-7.3%,?
SMILES,KB-V1 cytotox,KB-3-1 tox,MCF10A rerep,SW480 rerep,ELG1 repair inh
CCCCn1c(=O)[nH]c(=O)c2c1nc(CN1C(=O)c3ccccc3S1(=O)=O)n2CCC,i,i,4.3%,-0.3%,?
O=C(Cc1ccc(NC(=O)N2CCCCc3ccccc32)cc1)NCc1cccc(Br)c1,i,i,.,.,.
COc1ccc(CCNC(=O)c2cc(-c3cc(C)ccc3O)n[nH]2)cc1OC,?,?,?,2.2%,23.1µM*
Cc1cc(C)c(-c2csc(NC(=O)/C=C/c3cccs3)n2)c(C)c1,5.17µM*,?,?,?,?
Cc1cc2cc(C)c3nnc(SCC(=O)NCc4ccc5c(c4)OCO5)n3c2cc1C,?,i,10.0%,-11.5%,-22.9%
COc1ccc(-c2cc(C(F)(F)F)n3ncc(C(=O)N4CCc5ccccc5C4)c3n2)cc1,i,i,?,2.2%,11.6µM*
COCCN1C=C(C(=O)OC)C(c2ccc(Cl)cc2)C(C(=O)OC)=C1,i,i,16.4µM*,9.2µM*,-7.8%
COC(=O)[C@@]1(C(C)C)N=C(c2cc(OC)c(OC)c(OC)c2)[C@]2(O1)C(=O)N(C)c1ccc(Br)cc12,i,i,.,.,.
CCSc1nnc(NS(=O)(=O)c2ccc(OC)cc2)s1,?,i,0.731µM*,-58.2%,13.5%
O=C(Nc1ccc(Br)cn1)c1ccc(Cl)s1,i,?,?,?,?
COc1ccc(-c2nc3ccccn3c2NCc2ccc3c(c2)OCO3)cc1,?,i,?,-7.1%[9.22 µM],?
O=C(Cc1ccccc1)Nc1nnc(-c2ccncc2)s1,i,i,.,.,.
O=C(NCc1ccccc1)c1cccc(S(=O)(=O)NCc2ccccc2)c1,16.4µM*,i,-9.4%,-37.9%,-8.2%
CCOc1cc(CNc2ccc3c(c2)OCCO3)cc(Br)c1OCC(N)=O,i,i,1.6%,4.1%,?
CCN(CC)CCC(O)(c1ccc2c(c1)OCO2)c1cc(OC)c(OC)c(OC)c1 (stereo unspecified),i,i,-1.1%,-7.8%,.
C=CCN1C(c2ccc(Br)cc2)=CS/C1=C(/C#N)c1nnc(N2CCOCC2)n1-c1ccccc1,?,i,6.5%,?,?
CC1Cc2ccccc2N1C(=O)CSC1=NCCS1 (stereo unspecified),i,i,7.5%,-3.1%,-1.8%
Cc1ccc(S(=O)(=O)C(C#N)c2nc3ccccc3nc2N2CC(C)OC(C)C2)cc1C (stereo unspecified),i,i,14.6µM*,?,?
COc1cccc(/C=N/Nc2nc3ccccc3[nH]2)c1O,?,5.8µM*,?,?,4.11µM*
Cc1ccc(CNC(=O)COC(=O)Cn2nc(C)c([N+](=O)[O-])c2C)cc1,i,i,2.1%,2.3%,5.1%
CCOc1ccc(C(CCc2ccccc2)NC(=O)c2ccccc2)cc1OCC (stereo unspecified),9.2µM*,i,-3.8%,0.3%,-19.5%
